Reference: PubChem BioAssay (Tox21)
“And” between values parts separate entries of the source, which are not always exact repeats. Identical values can stand only once. The source made the active and inactive calls. Unless noted, calls follow the shape of the dose curve; as a rule, active = well fitted curve in the direction sought with a large enough effect in the repeat runs; inconclusive = weak or mixed curves; inactive = no such curve, though single readings can be large; an effect the other way counts as inactive or inconclusive.

Assays:
[1] = qHTS assay to test for compound auto fluorescence at 535 nm (green) in HEK293 cells (AID 720680)
[2] = qHTS assay to test for compound auto fluorescence at 460 nm (blue) in HEK293 cell free culture (AID 720681)
Summary of the method: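 Blue fluorescence (Ex 405/Em 460 nm, triamterene-equivalent) was read immediately after pin transfer of compound or DMSO into medium (DMEM, 10% FBS) without cells.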

[3] = qHTS assay to test for compound auto fluorescence at 535 nm (green) in HEK293 cell free culture (AID 720682)
Summary of the method: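 Each library compound, or DMSO control, is added by pintool to medium alone, comprising DMEM and 10% FBS. Emission at 535 nm following 485 nm excitation is quantified against fluorescein.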

[4] = qHTS assay to test for compound auto fluorescence at 590 nm (red) in HEK293 cell free culture (AID 720683)
Summary of the method: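 Red-channel autofluorescence of compounds in culture medium (DMEM, 10% FBS), no cells, measured at 540/590 nm. Rose Bengal sodium is the reference fluorophore for equivalence.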

[5] = qHTS assay to test for compound auto fluorescence at 590 nm (red) in HepG2 cell free culture (AID 720684)
Summary of the method: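 Plate contents were MEM with 10% FBS plus test compound or DMSO, no cells. Fluorescence was recorded with 540 nm excitation and 590 nm emission.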

[6] = qHTS assay to test for compound auto fluorescence at 460 nm (blue) in HepG2 cell free culture (AID 720685)
Summary of the method: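 Compound (23 nL) or DMSO pinned into cell-free MEM with 10% FBS; blue fluorescence read at 405/460 nm excitation/emission, expressed as auto-fluorescence equivalency to triamterene.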

[7] = qHTS assay to test for compound auto fluorescence at 535 nm (green) in HepG2 cell free culture (AID 720686)
[8] = qHTS assay to test for compound auto fluorescence at 460 nm (blue) in HepG2 cells (AID 720687)
Summary of the method: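 Blue-channel autofluorescence (Ex/Em 405/460 nm, triamterene-equivalent) was measured after 1 hr compound exposure at 37 C, 5% CO2. Cells were HepG2, plated overnight at 37 C in MEM plus 10% FBS.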

[9] = biological target: Glucocorticoid receptor (Homo sapiens) (UniProt P04150); experiment: qHTS assay to identify small molecule agonists of the glucocorticoid receptor (GR) signaling pathway (AID 720691; active = well fitted activation curve with a large enough effect in the signal ratio in the repeat runs, not every such curve was filed as active; inconclusive = weak or mixed curves, or effect the other way; inactive = no such curve, though single readings can be large or run the other way; the % refers to the signal ratio; also: potency is read from the fitted curve at half-maximal effect); conditions: GR-bla HeLa, beta-lactamase reporter ratio, 18 h; activation: at 62.4 µM (top of the series)
Summary of the method: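 GR-bla HeLa cells carrying a GRE-driven beta-lactamase reporter, exposed to compounds for 18 h at 37 C. Reporter activation read as fluorescence after 2 h with LiveBLAzer B/G FRET substrate at room temperature.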

[10] = qHTS assay to identify small molecule antagonists of the glucocorticoid receptor (GR) signaling pathway - cell viability counter screen (AID 720693); also: nearly all actives have a fitted effect of over 55% in size; also: potency is read from the fitted curve at half-maximal effect
[11] = qHTS assay for identifying genotoxic compounds that show differential cytotoxicity against isogenic chicken DT40 cell lines with known DNA damage response pathways - wild type cell line (AID 743012); also: nearly all actives have a fitted effect of over 60% in size; also: potency is read from the fitted curve at half-maximal effect
Summary of the method: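 Wild-type DT40 cells (300/well) exposed to compounds for 40 hours at 37 C/5% CO2. Viability read by CellTiter-Glo luminescence after 30 min at room temperature.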

[12] = qHTS assay for identifying genotoxic compounds that show differential cytotoxicity against isogenic chicken DT40 cell lines with known DNA damage response pathways - Rev3 mutant cell line (AID 743014); also: nearly all actives have a fitted effect of over 55% in size; also: potency is read from the fitted curve at half-maximal effect
[13] = qHTS assay for identifying genotoxic compounds that show differential cytotoxicity against isogenic chicken DT40 cell lines with known DNA damage response pathways - Rad54/Ku70 mutant cell line (AID 743015); also: nearly all actives have a fitted effect of over 60% in size; also: potency is read from the fitted curve at half-maximal effect
[14] = qHTS assay to identify small molecule antagonists of the androgen receptor (AR) signaling pathway - cell viability counter screen (AID 743033; also: nearly all actives have a fitted effect of over 45% in size; also: potency is read from the fitted curve at half-maximal effect)
[15] = qHTS assay to identify small molecule antagonists of the androgen receptor (AR) signaling pathway using the MDA cell line - cell viability counter screen (AID 743041; also: nearly all actives have a fitted effect of over 45% in size; also: potency is read from the fitted curve at half-maximal effect)
Summary of the method: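 R1881-driven MDA-kb2 AR-luc cells, 3,000/well, were dosed with library compounds for 16 h; cell health came from CellTiter-Fluor fluorescence in the reporter wells.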

[16] = biological target: Androgen receptor (Homo sapiens) (UniProt P10275); experiment: qHTS assay to identify small molecule antagonists of the androgen receptor (AR) signaling pathway (AID 743035; active = well fitted inhibition curve with a large enough effect in the signal ratio in the repeat runs, not every such curve was filed as active; inconclusive = weak or mixed curves, or effect the other way; inactive = no such curve, though single readings can be large or run the other way; the % refers to the signal ratio; also: potency is read from the fitted curve at half-maximal effect)
Summary of the method: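 HEK293 cells stably carrying UAS-beta-lactamase reporter, 2,000/well, given compounds plus R1881 agonist and incubated 16 h at 37C. LiveBLAzer B/G FRET substrate then added for 2 h at room temperature before fluorescence reading.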

[17] = biological target: Androgen receptor (Homo sapiens) (UniProt P10275); experiment: qHTS assay to identify small molecule agonists of the androgen receptor (AR) signaling pathway using the MDA cell line (AID 743040; also: nearly all actives have a fitted effect of over 20% in size)
Summary of the method: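 After a 5 h incubation at 37C and 0% CO2, MDA-kb2 reporter cells were dosed with compounds in DMSO and kept 16 h under the same conditions. Luciferase activity was then read as luminescence with ONE-Glo.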

[18] = biological target: Androgen receptor (Homo sapiens) (UniProt P10275); experiment: qHTS assay to identify small molecule antagonists of the androgen receptor (AR) signaling pathway using the MDA cell line (AID 743042; also: nearly all actives have a fitted effect of over 55% in size; also: potency is read from the fitted curve at half-maximal effect)
Summary of the method: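 Antagonist mode: compounds plus R1881 agonist added to MDA-kb2 AR-luc cells, incubated 16 h at 37C. Luciferase reporter luminescence quantified, with multiplexed CellTiter-Fluor readout for cell viability.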

[19] = biological target: Glucocorticoid receptor (Homo sapiens) (UniProt P04150); experiment: qHTS assay to identify small molecule antagonists of the glucocorticoid receptor (GR) signaling pathway (AID 720692; active = well fitted inhibition curve with a large enough effect in the signal ratio in the repeat runs, not every such curve was filed as active; inconclusive = weak or mixed curves, or effect the other way; inactive = no such curve, though single readings can be large or run the other way; the % refers to the signal ratio; also: potency is read from the fitted curve at half-maximal effect)
Summary of the method: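 GR-bla HeLa cells carrying a GRE-driven beta-lactamase reporter received compound after 4 h plating, then dexamethasone (5 nM final). After 18 h at 37C, the FRET substrate was loaded for 2 h at room temperature and fluorescence read.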

Measured: Potency

Sequence of Androgen receptor (Homo sapiens) (P10275 whole entry, looked up): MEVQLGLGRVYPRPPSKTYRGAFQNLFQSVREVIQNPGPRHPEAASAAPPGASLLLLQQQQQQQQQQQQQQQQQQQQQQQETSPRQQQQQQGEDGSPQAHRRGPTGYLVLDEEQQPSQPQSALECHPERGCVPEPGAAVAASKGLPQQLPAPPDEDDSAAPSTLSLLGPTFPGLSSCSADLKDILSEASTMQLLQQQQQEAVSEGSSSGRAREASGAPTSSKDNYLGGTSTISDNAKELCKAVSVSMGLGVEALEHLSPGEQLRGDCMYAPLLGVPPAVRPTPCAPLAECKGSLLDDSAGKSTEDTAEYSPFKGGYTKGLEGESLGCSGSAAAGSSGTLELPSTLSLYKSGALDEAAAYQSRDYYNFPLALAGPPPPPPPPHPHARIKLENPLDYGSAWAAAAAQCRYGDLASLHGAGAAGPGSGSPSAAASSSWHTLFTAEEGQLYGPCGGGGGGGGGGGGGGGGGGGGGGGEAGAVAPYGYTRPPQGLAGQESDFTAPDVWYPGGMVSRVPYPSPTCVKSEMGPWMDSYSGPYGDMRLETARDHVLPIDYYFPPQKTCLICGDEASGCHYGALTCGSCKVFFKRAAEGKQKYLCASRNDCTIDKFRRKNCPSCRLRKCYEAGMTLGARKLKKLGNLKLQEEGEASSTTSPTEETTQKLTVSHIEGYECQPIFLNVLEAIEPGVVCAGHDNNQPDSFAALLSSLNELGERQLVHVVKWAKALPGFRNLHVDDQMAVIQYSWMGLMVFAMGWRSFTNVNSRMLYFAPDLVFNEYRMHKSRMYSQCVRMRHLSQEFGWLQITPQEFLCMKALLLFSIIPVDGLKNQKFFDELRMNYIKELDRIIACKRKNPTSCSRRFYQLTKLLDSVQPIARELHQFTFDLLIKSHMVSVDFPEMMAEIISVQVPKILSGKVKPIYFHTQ
Sequence of Glucocorticoid receptor (Homo sapiens) (P04150 whole entry, looked up): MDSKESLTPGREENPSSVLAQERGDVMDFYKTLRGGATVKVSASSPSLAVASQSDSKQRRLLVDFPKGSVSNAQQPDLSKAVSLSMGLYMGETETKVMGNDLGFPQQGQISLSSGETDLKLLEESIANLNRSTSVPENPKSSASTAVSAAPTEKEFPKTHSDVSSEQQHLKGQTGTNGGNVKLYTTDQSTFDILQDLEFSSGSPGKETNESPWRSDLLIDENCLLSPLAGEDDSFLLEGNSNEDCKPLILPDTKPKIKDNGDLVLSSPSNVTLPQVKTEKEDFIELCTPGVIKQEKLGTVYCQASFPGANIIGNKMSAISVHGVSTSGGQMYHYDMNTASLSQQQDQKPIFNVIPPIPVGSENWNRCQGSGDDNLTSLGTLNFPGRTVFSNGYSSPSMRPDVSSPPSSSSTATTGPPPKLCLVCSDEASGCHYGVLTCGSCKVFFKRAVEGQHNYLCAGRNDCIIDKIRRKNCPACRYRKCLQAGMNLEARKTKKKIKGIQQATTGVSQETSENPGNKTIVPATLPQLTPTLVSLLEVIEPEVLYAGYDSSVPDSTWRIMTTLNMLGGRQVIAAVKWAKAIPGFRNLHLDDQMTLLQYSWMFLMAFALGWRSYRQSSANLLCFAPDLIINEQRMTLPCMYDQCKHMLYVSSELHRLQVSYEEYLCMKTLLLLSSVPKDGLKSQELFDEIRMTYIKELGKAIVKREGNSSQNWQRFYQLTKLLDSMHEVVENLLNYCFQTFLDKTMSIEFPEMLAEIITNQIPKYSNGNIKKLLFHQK

CCCCCCCCCCCCCCCCCC(=O)[O][Al]
not listed: [16] | [17] | [18] | [19]
inactive: all other assays above

CC(C(=O)O)c1ccc(N2Cc3ccccc3C2=O)cc1 (centres undefined)
not listed: [16] | [17] | [18] | [19]
inactive: all other assays above

Clc1cc(Cl)c(OCC#CI)cc1Cl
active: [9] 26.8 µM [inconclusive] | [11] 1.68 µM | [12] 2.98 µM | [13] 2.66 µM
not listed: [14] | [15] | [16] | [17] | [18] | [19]
inactive: all other assays above

CCC(C)[C@H]1O[C@]2(C=C[C@@H]1C)C[C@@H]1C[C@@H](C/C=C(\C)[C@@H](O[C@H]3C[C@H](OC)[C@@H](O[C@H]4C[C@H](OC)[C@H](NC(C)=O)[C@H](C)O4)[C@H](C)O3)[C@@H](C)/C=C/C=C3\CO[C@@H]4[C@H](O)C(C)=C[C@@H](C(=O)O1)[C@]34O)O2 (some centres undefined)
active: [10] 7.56 µM and 19 µM | [11] 841 nM and 1.68 µM | [12] 1.33 µM and 2.98 µM | [13] 1.68 µM and 3.35 µM
not listed: [15] | [16] | [17] | [18] | [19]
inactive: all other assays above

CN1c2c(nc(N)[nH]c2=O)NCC1CNc1ccc(C(=O)NC(CCC(=O)O)C(=O)O)cc1 (centres undefined)
not listed: [19]
inactive: all other assays above

CN(C)C(=O)CCSC(SCCC(=O)O)c1cccc(/C=C/c2ccc3ccc(Cl)cc3n2)c1 (centres undefined)
active: [19] 8.49 µM
not listed: [10] | [11] | [12] | [13] | [15] | [16]
inactive: all other assays above

Oc1cc(O)cc(O)c1
not listed: [19]
inactive: all other assays above

CC(=O)O[C@H]1C(=O)[C@@]2(C)[C@H]([C@H](OC(=O)c3ccccc3)[C@]3(O)C[C@H](OC(=O)[C@H](O)[C@@H](NC(=O)c4ccccc4)c4ccccc4)C(C)=C1C3(C)C)[C@]1(OC(C)=O)CO[C@@H]1C[C@@H]2O
active: [11] 0.0106 µM | [12] 0.0094 µM | [13] 0.0133 µM | [14] 0.952 µM | [16] 0.0169 µM
not listed: [19]
inactive: all other assays above

C=C[C@]1(C)C[C@@H](OC(=O)CO)[C@]2(C)[C@H](C)CC[C@]3(CCC(=O)[C@H]32)[C@@H](C)[C@@H]1O
not listed: [11] | [12] | [13] | [16] | [17] | [18]
inactive: all other assays above

C[C@@](Cc1ccc(O)c(O)c1)(NN)C(=O)O
not listed: [11] | [12] | [13] | [16] | [17] | [18]
inactive: all other assays above

O=C1/C(=C\c2cccs2)CCC/C1=C\c1cccs1
active: [11] 23.7 µM | [12] 26.6 µM | [13] 29.8 µM
not listed: [16] | [19]
inactive: all other assays above

C[N@+]12CCCC[C@@H]1CCC(=C(c1cccs1)c1cccs1)C2
active: [11] 5.96 µM | [12] 10.6 µM | [13] 8.41 µM | [15] 26.6 µM | [18] 18.8 µM
not listed: [17] | [19]
inactive: all other assays above

COc1ccc(/C=C/C(=O)OCCC(C)C)cc1
not listed: [16] | [17] | [18] | [19]
inactive: all other assays above

CO[C@@]1(NC(=O)C2SC(=C(C(N)=O)C(=O)O)S2)C(=O)N2C(C(=O)O)=C(CSc3nnnn3C)CS[C@@H]21 (some centres undefined)
not listed: [10] | [16] | [17] | [18]
inactive: all other assays above
